# Experimental data published in PubChem BioAssay AID686978 (National Center for Advancing Translational Sciences (NCATS), 2013).
# About 64,000 (15%) of roughly 420,000 compounds were called active. Another 27% or so got no clear call; they are omitted. Not all results are given here. A number with no mark means an inactive call. Calls follow the shape of the dose curve; as a rule, active = well fitted inhibition curve with a large enough effect; inconclusive = small, poorly fitted or top-dose-only effect; inactive = flat fitted curve, though single readings scatter.
# Assay: qHTS for Inhibitors of human tyrosyl-DNA phosphodiesterase 1 (TDP1): qHTS in cells in absence of CPT; also: nearly all actives have a fitted effect of over 55% in size
# Conditions: DT40 Tdp1-/- hTDP1 cells, no CPT, ATP luminescence, 48 h; activity change, negative = growth inhibition: at 46.2 µM (top of the series)
# Outline: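 Growth kinetics read by CellTiter-Glo luminescence after ≥48 hr at 37 °C. Cells: DT40 Tdp1-/- stably carrying human TDP1, 400 per well, compound exposure in the absence of CPT (DMSO vehicle).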
# % is scaled to controls: 0 for no effect and ±100 for the full control effect; potency is read from the fitted curve at half-maximal effect.
Compound,"activity change, negative = growth inhibition",Potency
COc1c(F)c(F)c(C(=O)O)c(Nc2ccccc2C)c1F,-8.56%,
COc1ccc(N(Cc2ccccc2)S(=O)(=O)c2cccc(C(=O)O)c2)cc1,2.71%,
Cc1ccc(S(=O)(=O)NC2CCCCCC2)cc1C(N)=O,-16.7%,
O=C(CSc1nnc(CN2CCCC2)n1-c1ccc(F)cc1)c1ccc2c(c1)OCO2,,20.6 µM (active)
COc1ccc(-c2csc(Cc3nc(O)cs3)n2)cc1,,14.6 µM (active)
Cc1ccc(S(=O)(=O)NNC(=S)NC(C)(C)C)cc1,-10.7%,
CC1(C)O[C@@H]2[C@H](O1)[C@@H](CO)O[C@H]2n1c(N2CCCCC2)nc2c(N)ncnc21,-5.36%,
CCNC(=S)Nc1cccc(Cl)c1C,-27.6%,
COCCc1nn2c(=O)cc(COC(=O)c3cc(OC)c(OC)c(OC)c3)nc2s1,-13.2%,
CC(=O)NC1=NC(=O)CS1,-2.82%,
CC12CCCCC1=CC(=O)CC2 (stereo not given),-2.63%,
COc1ccc(CCOC2OC(CO)C(OC(=O)/C=C/c3ccc(O)c(OC)c3)C(O[C@H]3O[C@@H](C)[C@H](O)[C@@H](O)[C@H]3O)C2O)cc1O (stereo not given in full),-13.4%,
Cc1ccnc(Nc2nc3ccccc3s2)n1,-12.8%,
COCCNC(=O)C(c1ccc(O)cc1)N(C(=O)CCC(=O)Nc1nccs1)c1ccc(C)cc1 (stereo not given),-15.8%,
C=Cc1ccc(Cn2c(C(=O)OC)cc3sc(C)cc32)cc1,-27.6%,
CCOc1ccc(N2CC(C(=O)NCCN3C(=O)S/C(=C\c4cccnc4)C3=O)CC2=O)cc1 (stereo not given),-19.7%,
CC(=O)Nc1cccc(-c2ccnc3c2CC(C)(C(=O)NCc2ccco2)O3)c1 (stereo not given),,2.91 µM (active)
N#CC(C(N)=O)=C1CCC2(CC1)OCCCCO2,6.97%,
Cn1cccc1/C=C1\SC(=S)N(NC(=O)c2ccc(Cl)cc2)C1=O,-13.3%,
O=C(CCc1ccc(S(=O)(=O)NC2CCCCC2)cc1)NCc1ccccc1,-22.2%,
CN(C)C(=O)Cn1c(=O)n(S(=O)(=O)c2ccccc2)c2ccccc21,1.81%,
CC(=O)NC1=NN(C(C)=O)C(C)(CCS(=O)(=O)c2ccc(Cl)c(Cl)c2)S1 (stereo not given),-7.08%,
Cc1ccc(S(=O)(=O)NCC(=O)N(CC(=O)NCC2CCCO2)c2cccc(F)c2)cc1 (stereo not given),-5.08%,
COc1ccc([N+](=O)[O-])cc1N(CC(=O)Nc1ccccc1C(=O)N1CCOCC1)S(C)(=O)=O,-1.39%,
CCC1(C(=O)c2ccccc2)C(c2cccc([N+](=O)[O-])c2)C1(C(=O)OC)C(=O)OC (stereo not given),,13 µM (active)

Compound,"activity change, negative = growth inhibition",Potency
CCCn1nc2cc(C(=O)NCc3ccccc3)ccc2c1OCC,7.81%,
CCN1CCN(C(=O)c2ccc(CN(c3ccc(C)c(C)c3)S(C)(=O)=O)cc2)CC1,-25.9%,
Cc1cc(Nc2cccc(C(F)(F)F)c2)nc2ccc(NC(=O)c3ccc(=O)[nH]c3)cc12,,4.61 µM (active)
CCC(C)(C)NC(=O)CN(C(=O)CCC(=O)Nc1cc(C)ccn1)c1ccc2c(c1)OCCO2,-8.85%,
COc1ccc(N2CC(C(=O)NCCN3C(=O)S/C(=C\c4cccnc4)C3=O)CC2=O)c(OC)c1 (stereo not given),16.5%,
CCOC(=O)C1CCCN(C(=O)c2ccc(C)c(F)c2)CC1 (stereo not given),-10.2%,
COc1c(C=O)c(CCN(C)C(=O)c2ccc(F)cc2)cc2c1OCO2,-2.12%,
Cc1cc(NC(=O)CSc2nc(C(C)C)nc3sc4c(c23)CCC(C)C4)no1 (stereo not given),,23.1 µM (active)
COc1cccc2c(O)cc(=O)n(C)c12,-27.5%,
COc1cc(C(=S)N2CCOCC2)cc(OC)c1OC(=O)c1cc([N+](=O)[O-])cc([N+](=O)[O-])c1,-7.83%,
Cc1cccc(N2CCN(S(=O)(=O)c3ccc(-c4cc(C)no4)s3)CC2C)c1 (stereo not given),21.2%,
CC1=C(C(=O)OC2CCCCC2)C(c2cccnc2)n2ncnc2N1 (stereo not given),,20.6 µM (active)
O=C(COC(=O)c1ccncc1)Nc1ccc2c(c1)OCO2,16.5%,
CNc1ccc([N+](=O)[O-])cc1C(=O)O,10.7%,
CCc1ccc(NC(=O)C(=O)N/N=C(\C)CC(=O)NCCOC)cc1,-7.62%,
O=C(C1=C[C@H](c2coc3ccccc3c2=O)C[C@H](OCc2ccc(CO)cc2)O1)N1CCOCC1,-14.3%,
O=P(c1ccc2c(c1)OCCO2)(N1CCOCC1)N1CCOCC1,-2.59%,
CCOC(=O)/C(N=Nc1cc(C(=O)O)cc(C(=O)O)c1)=C(\O)CCl,0.226%,
Cc1cc(CNC(=O)C2CCC(=O)N(CCc3ccc(Cl)cc3)C2)no1 (stereo not given),-5.14%,
CC(=O)NCCC(=O)Nc1nc(-c2ccc3c(c2)OCCO3)cs1,-6.56%,
COC(=O)c1ccc2nc(-c3ccc(F)cc3)c(Cc3ccc(C)cc3)n2c1,-27.5%,
O=C(c1ccc2c(c1)N(Cc1ccccc1)C(=O)c1ccccc1S2(=O)=O)N1CCCC1,,23.1 µM (active)
CC1(C(=O)O)CCC(C(=O)Nc2ccc(Cl)c(Cl)c2)C1(C)C (stereo not given),9.89%,
Cc1ccsc1C(=O)N[C@@H](C)c1nnc2ccccn12,-7.07%,
Cc1nc(-c2ccccc2)sc1-c1nnc(C2CC2)o1,-14.2%,

Compound,"activity change, negative = growth inhibition",Potency
O=C(CCc1ccccc1)NNC(=O)COc1ccc(Cl)cc1,3.05%,
CCCCOc1ccc(Cn2c(=O)oc3ccc(C)cc32)cc1OC,,14.6 µM (active)
COc1ccc(C(=O)NC(C)c2nccs2)cc1OC1CCN(C(C)C)CC1 (stereo not given),13.2%,
COc1ccc(C(=O)OCC(=O)Nc2cc(C)on2)cc1F,0.457%,
O=C(NCc1ccccn1)c1cc2ccccc2oc1=O,0.085%,
CCCN(CC(=O)Nc1ccc(OC)c(OC)c1)CC(=O)Nc1ccc(F)c(F)c1F,-8.97%,
COc1ccc(-c2ccc(OC(=O)NC3CCS(=O)(=O)C3)cc2)cc1 (stereo not given),,8.2 µM (active)
CCc1cc2c(cc3c(=O)n(CC(=O)N4CCN(c5cc(Cl)ccc5C)CC4)nc(CC)n32)s1,-27.1%,
CC(C)Cn1c(CN(Cc2ccccc2)Cc2ccccc2)nc2c1c(=O)n(C)c(=O)n2C,,14.6 µM (active)
Cc1ccc(-c2cc(C(=O)N3CCc4ccccc4C3)no2)cc1,21.4%,
CN(C)CCCNC(=O)c1ccc2[nH]c3ccccc3c2c1,-12.1%,
Cc1cc(=O)n2c3c(cccc13)CCC2,-12%,
COc1cccc(CNC(=O)CSc2c3c(nc4cc(Cl)ccc24)CCCC3)c1,,14.6 µM (active)
c1csc(-c2cn3c(n2)SCC3)c1,-23.2%,
CCN(CC)C(=O)CS(=O)CC(=O)Nc1cc(OCCOC)c(Cl)cc1Cl (stereo not given),-3.24%,
CC(C)(C)n1c(=O)[nH]c2c(c1=O)CCC2,5.73%,
COC(=O)Cc1ccc(Oc2ncc(C(F)(F)F)cc2Cl)cc1,-12.9%,
O=C(c1cc2ccccc2o1)N1CCN(c2cccc(C(F)(F)F)c2)CC1,-21.2%,
Cc1cccc(C(C)C)c1NC(=O)COC(=O)C1CC(=O)N(Cc2ccccc2)C1 (stereo not given),-25.4%,
O=C(CCN1Cc2ccccc2OC(c2ccccc2)C1)N[C@@H]1CS(=O)(=O)C[C@H]1O (stereo not given in full),-13.3%,
CCc1nc(NCCO)c(C#N)c2c1CCCC2,2.76%,
CCOCCCNS(=O)(=O)Cc1ccccc1,5.44%,
CC1CCCCC1NC(=O)Cn1c(=O)cnc2ccccc21 (stereo not given),-4.01%,
Cc1noc(C)c1NC(=O)Nc1cccc2c1O[C@H](CN(C)C(=O)Nc1ccccc1)[C@@H](C)CN([C@H](C)CO)C2=O,-6.07%,
Cc1nc(Cl)c2oc3ccccc3c2n1,10.8%,
